From PubChem BioAssay (NCI)
Compounds without any hit were thinned out: in the full panel of roughly 79,000, 15% have a hit. Active and inactive are the calls of the source. No stated cut-off is given here; in the data, active means growth inhibition above about 70%; inactive means the rest.

Key:
[1] = NCI Yeast Anticancer Drug Screen. Data for the rad50 strain (AID 155);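 further: 0% = growth of vehicle-only cultures of the same strain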; details: S. cerevisiae rad50 strain growth inhibition; at 50.0 µM; active compounds read high
Method in brief: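 Relative growth inhibition (compound vs vehicle) was measured in yeast with a defined repair-gene alteration.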

[2] = NCI Yeast Anticancer Drug Screen. Data for the mec2-1 strain (AID 157); details: S. cerevisiae mec2-1 strain, at 50.0 µM, active compounds read high
Method in brief: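 Readout is yeast growth inhibition, normalised to vehicle-treated controls, in the mec2-1 strain exposed to compound.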

[3] = NCI Yeast Anticancer Drug Screen. Data for the sgs1 mgt1 strain (AID 161);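 further: 0% = growth of cultures given vehicle only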; details: S. cerevisiae sgs1 mgt1 strain, at 50.0 µM, active compounds read high
Method in brief: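 Percent growth inhibition was derived by comparing compound-exposed mutant yeast with vehicle-exposed cultures. The strain carries alterations in DNA damage repair.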

[4] = NCI Yeast Anticancer Drug Screen. Data for the cln2 rad14 strain (AID 165);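 further: 0% = growth equal to vehicle treated cultures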; details: S. cerevisiae cln2 rad14 strain, at 50.0 µM, active compounds read high
Method in brief: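 Relative to vehicle controls, growth inhibition of compound-treated cln2 rad14 yeast was recorded.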

[5] = NCI Yeast Anticancer Drug Screen. Data for the bub3 strain (AID 167); details: S. cerevisiae bub3 mutant strain, at 50.0 µM, active compounds read high
Method in brief: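 Screening used yeast with an engineered genetic alteration affecting cell cycle control. Compound-exposed cultures were compared with vehicle cultures, and reduced growth was taken as inhibition.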

[6] = NCI Yeast Anticancer Drug Screen. Data for the mlh1 rad18 strain (AID 175); details: S. cerevisiae mlh1 rad18 strain growth inhibition; at 50.0 µM; active compounds read high
Method in brief: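 Test agents were incubated with a yeast strain of defined genotype (DNA damage repair defect). Inhibition of growth was derived by comparison with vehicle-exposed cultures.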

Measured: growth inhibition

CC(=O)Oc1ccc(Nn2c3ccccc3c3ccccc32)c(C)c1
inactive: [1] 56.6% | [2] 47.9% | [3] 36.1% | [4] 54.6% | [5] 41.4% | [6] 43%

O=C(Cn1ccc(=O)[nH]c1=O)Nc1ccc(C(=O)O)c(O)c1
inactive: [1] 0.45% | [2] -43.1% | [3] -24.9% | [4] -45.8% | [5] -31.4% | [6] 0.55%

CCOC(=O)C1=CC(C)(C(=O)OCC)Nc2c(nc(SC)n(C)c2=O)N1 (stereo not given)
inactive: [1] -19.4% | [2] -21.2% | [3] -16.3% | [4] 16.8% | [5] -1.55% | [6] 14.2%

O=C(Nc1ccccc1O)c1ccc(Cl)c(Cl)c1
inactive: [1] -7.6% | [2] 32% | [3] 33.2% | [4] -23.2% | [5] 49% | [6] 36.2%

O=C(NCc1ccccc1)c1ccc([N+](=O)[O-])cc1
inactive: [1] -7.2% | [2] 13.8% | [3] 10.3% | [4] -44.2% | [5] 22.8% | [6] 11.7%

CC1=CC2(C)Cc3cc(C)cc(C)c3S(=O)(=O)C2C(C(=O)O)=C1 (stereo not given)
inactive: [1] -11% | [2] -30.4% | [3] -13.9% | [4] -13.5% | [5] -14.8% | [6] -15.2%

CC(=O)NC(C=O)C(O)C(O)C(O)C(=O)O (stereo not given) (tested in a mixture with another compound)
inactive: [1] -25.4% | [2] -31.2% | [3] -22.2% | [4] 1.8% | [5] -22.9% | [6] -4.9%

CC(C)(C)c1cc(C(c2ccc3c(c2)OCO3)N2CCOCC2)c(O)c(C(C)(C)C)c1 (stereo not given)
inactive: [1] 12.3% | [2] -12.3% | [3] -2.05% | [4] 14.8% | [5] 13.1% | [6] 16.9%

CN1N=CSC12C(=O)N(c1ccc(Cl)cc1)C(=O)N2c1ccc(Cl)cc1 (stereo not given)
inactive: [1] 18.1% | [2] 3.6% | [3] 11.2% | [4] 30.4% | [5] 51% | [6] 11.9%

Cc1cccc(C)c1NC(=O)Nc1cccc(O)c1
inactive: [1] -1.4% | [2] 34.8% | [3] 13.5% | [4] -4.4% | [5] 37.6% | [6] 26.4%

O=C1Cc2c([nH]c3ccccc23)-c2ccccc2N1
inactive: [1] 25.1% | [2] 13.9% | [3] 13.8% | [4] 5.05% | [5] 35.8% | [6] 21.1%

OCc1cc2ccccc2c2c3c(ccc12)OCO3
inactive: [1] 39.9% | [2] 4.6% | [3] 20.7% | [4] -37.9% | [5] -1.05% | [6] 15.9%

CCNC(=O)C1CCCN1C(=O)C(CCCN=C(N)N)NC(=O)C(CC(C)C)NC(=O)C(Cc1c[nH]c2ccccc12)NC(=O)C(Cc1ccc(O)cc1)NC(=O)C(CO)NC(=O)C(Cc1c[nH]c2ccccc12)NC(=O)C(Cc1cnc[nH]1)NC(=O)C1CCC(=O)N1 (stereo not given)
inactive: [1] -11.6% | [2] -10.6% | [3] -18.5% | [4] -21.6% | [5] 6.05% | [6] 10.2%

Brc1ccc2c(c1)C1(c3cc(Br)ccc3-2)c2cc(Br)ccc2-c2ccc(Br)cc21
inactive: [1] 2.45% | [2] -5.9% | [3] -13.7% | [4] 22.7% | [5] 5.25% | [6] 3.95%

N#CC1(C(c2cccc3ccccc23)c2cccc3ccc4ccccc4c23)CC(=O)OC1=O (stereo not given)
inactive: [1] 5.25% | [2] -11.4% | [3] 14.1% | [4] 12.1% | [5] -2.55% | [6] 9.65%

CCOc1ccc(/C=C2\N=C(c3cccc(Cl)c3)OC2=O)cc1
inactive: [1] 12.2% | [2] 15.3% | [3] 22.1% | [4] 19.6% | [5] 17.2% | [6] 13.7%

O=c1[nH]c2cc(Cl)ccc2nc1/C(=N\O)C(O)c1ccc(Cl)cc1Cl (stereo not given)
inactive: [1] -9.9% | [2] -24.4% | [3] -0.35% | [4] 20.6% | [5] -5.6% | [6] -13.2%

CCCCCCCCCCCCCCCCCC(=O)OCCCC
inactive: [1] 6.35% | [2] -9.9% | [3] -20.1% | [4] -20.4% | [5] 0.2% | [6] -22%

CCN(CC)CC
inactive: [1] -8.4% | [2] -6.2% | [3] -21.2% | [4] -53.4% | [5] -19% | [6] 19.4%

N#CCCCO
inactive: [1] -1.25% | [2] 11.6% | [3] 7.45% | [4] -4.55% | [5] 0.3% | [6] -11.8%

CCCc1cc(=O)oc2c3c(c4c(c12)OC(C)(C)CC4)O[C@H](C)C(C)[C@@H]3O (stereo not given in full)
inactive: [1] 9.9% | [2] 7.45% | [3] 22.1% | [4] -11.3% | [5] 2.85% | [6] -10.6%

O=c1c2cc([N+](=O)[O-])ccc2c2ccc([N+](=O)[O-])cc2c(=O)n1-c1ccc2c(c1)Cc1ccccc1-2
inactive: [1] 21.5% | [2] -21% | [3] -19.2% | [4] -21.4% | [5] -8.35% | [6] -5%

CC(C)(C)C(=O)Oc1ccc(/C=C/C(=O)c2ccc(OC(=O)C(C)(C)C)cc2)cc1
inactive: [1] -5.45% | [2] -20.9% | [3] -28% | [4] -20.9% | [5] -22.9% | [6] -24.4%

COc1ccc(N(C)CN(C)c2nc(N(C)C)nc(N(C)C)n2)cc1
inactive: [1] -67.8% | [2] -30.8% | [3] -43% | [4] -45.4% | [5] -60.8% | [6] -62.9%

CN1c2ccccc2SC1(C)CCC(=O)O (stereo not given)
inactive: [1] 21.5% | [2] 35.9% | [3] 37.6% | [4] 6% | [5] 29.6% | [6] 7.65%

CCOC(=O)c1oc2cc(O)cc(O)c2c(=O)c1-c1ccc(OC)cc1
inactive: [1] 7.8% | [2] -30.4% | [3] 11.6% | [4] 11.1% | [5] 3.1% | [6] 0.35%

O=[N+]([O-])c1cccc(SNSc2cccc([N+](=O)[O-])c2)c1
inactive: [1] 29% | [2] 12.8% | [3] 8.4% | [4] -35.5% | [5] 9.8% | [6] 23.8%

CC(CCc1ccccc1)NC(=O)c1ccccc1 (stereo not given)
inactive: [1] 5% | [2] -40.1% | [3] -1.45% | [4] 11.2% | [5] 10.7% | [6] -16.6%

OC[C@@H](O)[C@H]1NC[C@@H](O)[C@H]1O
inactive: [1] -45.1% | [2] -57.1% | [3] -50.1% | [4] 7.7% | [5] -26.1% | [6] -17.9%

O=c1[nH]c(=O)n(C2CC(O)C(CO)O2)cc1NN=NCCc1ccccc1 (stereo not given)
inactive: [1] -24.3% | [2] 0.75% | [3] 5.05% | [4] 4.85% | [5] 1.9% | [6] 10.8%

CN1C[C@H]2[C@@H](C1=O)[C@H](c1ccc([N+](=O)[O-])cc1)ON2C
inactive: [1] -50.5% | [2] -72.5% | [3] -39.7% | [4] 14.9% | [5] 1.2% | [6] -33.8%

CCCC/C=C(\C)C(C)(C#N)C(=O)OCC (stereo not given)
inactive: [1] -35.4% | [2] -0.4% | [3] -4.5% | [4] -14% | [5] -17.9% | [6] -3.15%

O=C(CCBr)Nc1ccccc1
inactive: [1] 11.1% | [2] -15.2% | [3] -7.15% | [4] -38.2% | [5] -7.35% | [6] -26.4%

CNC(=O)OCc1c(COC(=O)NC)c2n(c1C)CSC2
inactive: [1] 4.95% | [2] -14.4% | [3] -11.3% | [4] -7.9% | [5] -5.45% | [6] 2%

CCOC(=S)SCCSC
inactive: [1] 11.7% | [2] 6.3% | [3] -1.45% | [4] 4.35% | [5] -3.6% | [6] 11.6%

O=C(O)CCc1nc(-c2ccccc2-n2cccc2)no1
inactive: [1] -43.8% | [2] -36.1% | [3] -30.4% | [4] 38.2% | [5] -15.4% | [6] 8.2%

Nc1nnnn1C(=O)NCCCl
inactive: [1] -6.55% | [2] 0.6% | [3] -6.45% | [4] -24.8% | [5] -20.4% | [6] -5.25%

Cc1nc(N)nc(C)c1N=Nc1cc(Br)ccc1Br
inactive: [1] 26.1% | [2] -14.1% | [3] -15.4% | [4] -13.7% | [5] 0.35% | [6] -7.6%

C=CCn1ccc(=O)nc1SCc1ccccc1
inactive: [1] 5.45% | [2] -4.8% | [3] 0.4% | [4] -33.5% | [5] 3.35% | [6] 0.05%

O=C(NC(=O)C(F)(F)C(F)(F)F)Nc1cc(F)ccc1F
inactive: [1] 5.15% | [2] -2.05% | [3] 1.45% | [4] -38.8% | [5] -6.55% | [6] -29%
